Test results as given in publication PMC12136788.
Changes are numbered by the printed parent chain. In all, about 24,000 sequences were measured (“enrichment r”: median about 0.99, highest 2% from about 3.7 on). The sample holds the highest values, similar sequences and a random draw of the others, so the mix is not that of the screen.

B1: 55264158_55264526_802_CDS_ENSMUSG00000022185_ENSMUST00000148754|mouse|control|control (ssRNA)
RNA: GGGAGUUCUACAGUCCGACGAUCGAUGGACCUCCGGGUUAAGGUAUCUCCUAAUGUUACUUUCUUUACUUCGUGCUCCACAGGUGGGGGCAAGGCAACCUCCACUGACACCUGGGGUGGCGCCGGCAGCUCGGCUUCAGGCUCCAACAGAGGAUUGAGCAUCA
B2: chrX:71549400:71549401:+_ENSMUSG00000019087_ENSMUST00000019231|mus_hu|mus_mus_mus_hu_False|18_48 (ssRNA)
RNA: GGGAGUUCUACAGUCCGACGAUCGCAGUAGGAAGAGGGAAGCUCUUCAGUCCAGUGCGCUGCAGGGUGGGAAAGCAACAACACGGAACCAAUACUCCCCUCAACCCCCCCACUGGCAUGUCACACAACAAUCUGGGUCAAAGACAACAGAGGAUUGAGCAUCA
B3: chr6:42636609:42636610:-_ENSMUSG00000036667_ENSMUST00000045054|mus_hu|FALSE|FALSE (ssRNA)
RNA: GGGAGUUCUACAGUCCGACGAUCGGCAUCAAUACAGUAAACCCCCAGGGAGUCUUUCACUUCUGGCUCAACCUUUGCAUCCACUCCAGAGCCCUCGAGGAUUUUGGCCAAAGGUGCCAGGGAUGGGUGUACACCAAUGGGAGCCAACAGAGGAUUGAGCAUCA
B4: 113287723_113287843_2736_3pUTR_ENSG00000114999_ENST00000233336|human|control|control (ssRNA)
RNA: GGGAGUUCUACAGUCCGACGAUCCCUUUUUCAUUGUAAGUUCUCACAUCUCAUCAUGUUCAAGGAGGCAUUGAUUUUCUCCUCUUUUGUAAAAGUCUCACCUGACUGCAGAAAUGUUUUCUUGAGCCAAGUAGAAAUGAGGAACAACAGAGGAUUGAGCAUCA
B5: chr2:153237265:153237266:-_ENSMUSG00000061411_ENSMUST00000109784|mus_mus|mus_mus_mus_hu_False|28_58 (ssRNA)
RNA: GGGAGUUCUACAGUCCGACGAUCAAAAAAAAAAAAAAAAAAGUGUCCUUGUGCCCAAAGUCUCAGGUGCUUGGAGUGCAGCUAGAAACAGCUCUUUUGGAUCCCACCUCUUUCAGAAACAAAAUGUACCAACUGGUGAGGCAGCAACAGAGGAUUGAGCAUCA
B6: chr18:65376317:65376318:+_ENSMUSG00000024589_ENSMUST00000163516|mus_mus|motif|central (ssRNA)
RNA: GGGAGUUCUACAGUCCGACGAUCUGCUAUACCAACAGAAAACUAUCCCUUUCCUAGGAAACACUAGACAGGCUCAUGUCCGGACGCGGCAGCUGCUUCUCUGGCACACUGAAAACACUCUGGGGUGGAGUGUGCAUACACAGACAACAGAGGAUUGAGCAUCA
B7: chr2:153237265:153237266:-_ENSMUSG00000061411_ENSMUST00000109784|mus_hu|FALSE|FALSE (ssRNA)
RNA: B5 RNA with C78U, A79G, G115A
B8: chr2:153237265:153237266:-_ENSMUSG00000061411_ENSMUST00000109784|mus_mus|mus_mus_mus_hu_False|28_28 (ssRNA)
RNA: B5 RNA with C78U, A79G
B9: chr2:153237265:153237266:-_ENSMUSG00000061411_ENSMUST00000109784|mus_mus|mus_mus_mus_hu_False|1_1 (ssRNA)
RNA: B5 RNA with C78U, A79G, G115A, G137A, A138G, G140C, C141A, A142G
B10: chr2:153237265:153237266:-_ENSMUSG00000061411_ENSMUST00000109784|mus_mus|mus_mus_mus_hu_False|1_28 (ssRNA)
RNA: B5 RNA with C78U, A79G, G137A, A138G, G140C, C141A, A142G
B11: chr2:153237265:153237266:-_ENSMUSG00000061411_ENSMUST00000109784|mus_mus|mus_mus_mus_hu_False|58_58 (ssRNA)
RNA: B5 RNA with G115A
B12: chr3:149686290:149686291:-_ENSG00000070087_ENST00000452853|perfect_dup|FALSE|FALSE (ssRNA)
RNA: GGGAGUUCUACAGUCCGACGAUCUCCAAGAGUCAAACCGUUGGUAAAGAAACCUUCCCGGUCUUUUCCUACAAUCAUAUCUAUUUCUACUGGCGUGAUGCUCUGGAAGACGCCCCCGGCCGUGGCUGCCCAGACGUAUUUGGCCAACAGAGGAUUGAGCAUCA
B13: 153895285_153895405_106_5pUTR_ENSG00000143614_ENST00000368655|human|control|control (ssRNA)
RNA: GGGAGUUCUACAGUCCGACGAUCGGCACAGGGGAUCCAGACCCUGCUGACGGGACUAGGGACGGGGGUAGGGGAGGGGGGCGGGCCGGACCGGGGCGGGCGGGCGGAGCAGACACUGCGGUACAGACGGGGGCAGCGGCGGCGCAACAGAGGAUUGAGCAUCA
B14: chr14:76904540:76904541:+_ENSMUSG00000022010_ENSMUST00000022587|mus_mus|FALSE|FALSE (ssRNA)
RNA: GGGAGUUCUACAGUCCGACGAUCAAAGAAAUGGAAAAAUGUCUCAGUUGGUAAACUCCUAGAUCCAUCGCCACUGGUCUACACCAUUGGGAUUUCAUGCAAUUGCAGCCAAAUUAAAAAAACAGCCCCGUGGAAAAAAAAGAGCAACAGAGGAUUGAGCAUCA
B15: chr1:88750987:88750988:+_ENSMUSG00000053333_ENSMUST00000065694|mus_mus|FALSE|FALSE (ssRNA)
RNA: GGGAGUUCUACAGUCCGACGAUCUGAUAAGCCUCUUGUGUCCUGUGGUAUGGGGGUGUUCUCAUCUUUCAUAACUGGAGUACUAGAAUCUUCUUUUCCUCUGUCAGGAGUAGAGAUUGACAAUUUCUUAACACCAUCAACCAGCAACAGAGGAUUGAGCAUCA
B16: chr18:33744517:33744518:+_ENSG00000134759_ENST00000351393|hu_hu|motif|central (ssRNA)
RNA: GGGAGUUCUACAGUCCGACGAUCUAAGAACUUCUCAUUAGGUGAGAAGGCCAUCUGCGUGACUGUCAAACUGUGGAAAACGGAAUUCUGCACCUGUUUCCAAGAUGUAGUGUUCCAAAGAAUGAUAGCUGCAUGCUCUUUCUUCAACAGAGGAUUGAGCAUCA
B17: chr4:115894766:115894767:+_ENSMUSG00000028698_ENSMUST00000030464|mus_hu|mus_mus_mus_hu_True|38_38 (ssRNA)
RNA: GGGAGUUCUACAGUCCGACGAUCUUCCACACGGAAAUGUACUUCGGGUUUUCCAACGGCCAGUACCAGUCCGGCCAAACUACCCGAACAGGGUCCUGUCCUCCUCUCCUACAGAACACAACAAAAUGCCCCCGAACUUUCAAGCAACAGAGGAUUGAGCAUCA
B18: chr14:31813938:31813939:-_ENSMUSG00000021917_ENSMUST00000162092|perfect_dup|motif|central (ssRNA)
RNA: GGGAGUUCUACAGUCCGACGAUCAACUAUGUAGACAGUCCACCCAAACUGUUCAGCCACGUACCCGUAGAUAAACCCAACGGUUGCAGAAAAAAGAAUGAUCCCCUGAAACAUCUGUUCAGCUAGUUUCUGCCCCUUGUAAUCCAACAGAGGAUUGAGCAUCA
B19: chr2:209110096:209110097:-_ENSG00000138413_ENST00000345146|hu_hu|FALSE|FALSE (ssRNA)
RNA: GGGAGUUCUACAGUCCGACGAUCUUCUUCAAAGUUAUGUACCAGGUAUGUCACCUUUUGGGUUCCGUCACUUGGUGUGUAGGUUAUCUCUACUUUUCCAGGCCCAGGAACAACAAAAUCAGUUGCUCUGUAUUGAUCCCCAUACAACAGAGGAUUGAGCAUCA
B20: chr2:153237265:153237266:-_ENSMUSG00000061411_ENSMUST00000109784|mus_mus|mus_mus_mus_hu_False|1_58 (ssRNA)
RNA: B5 RNA with G115A, G137A, A138G, G140C, C141A, A142G
B21: chr2:153237265:153237266:-_ENSMUSG00000061411_ENSMUST00000109784|mus_mus|mus_mus_mus_hu_False|1_78 (ssRNA)
RNA: B5 RNA with G66A, C78U, A79G, G115A, G137A, A138G, G140C, C141A, A142G
B22: chr2:153237265:153237266:-_ENSMUSG00000061411_ENSMUST00000109784|mus_mus|mus_mus_mus_hu_False|8_18 (ssRNA)
RNA: GGGAGUUCUACAGUCCGACGAUCAAAAAAAAAAAAAAAAAAGUGUCCUUGUGCCCAAAGUCUCAGGUGCUUGGAGUGUGGCUAGAAACAGCUCUUUUGGAUCCCACCUCUUUCAAAAAACAGUGUACCAACUGGUGGAGGCAGCAACAGAGGAUUGAGCAUCA
B23: chr3:138121269:138121270:+_ENSG00000158186_ENST00000289104|hu_hu|FALSE|FALSE (ssRNA)
RNA: GGGAGUUCUACAGUCCGACGAUCCAGGUGGCUUCCUUGUCUCUUUGAGAGGUGGGAAAGCCCGUGCCCUCUGGGCAAAGCCAGACCCUGUCUGCUCCCUGCCCACCUGCCCUUCUCCCUUCCUGUACCAAGUCCUUGGGCCAACAACAGAGGAUUGAGCAUCA
B24: chr2:25965407:25965408:-_ENSG00000143970_ENST00000336112|hu_mus|FALSE|FALSE (ssRNA)
RNA: GGGAGUUCUACAGUCCGACGAUCAUGUGCUGCCGGAAUAAAAUCUCUAGGCAGGCUCUUUUCAUCAGAUGCUUGGCCUCUAGAGAAUAUGUAAUUCUCCUGGCCUAAAGUGGUUUGCUCACUCACUGGUGCCUCAGUCUUACCCAACAGAGGAUUGAGCAUCA
B25: chr10:70731730:70731731:+_ENSG00000165732_ENST00000354185|hu_hu|motif|central (ssRNA)
RNA: GGGAGUUCUACAGUCCGACGAUCAACCUCAGGGAUGUCUAACCCACGUGCAGCAACAUUGGUUGCCACCAAAACUCCAAAACGGCCAUUUCUAAAACCUUUCAGGGUGAUUUCCCUUUGCUUCUGUGGAAUGUCUCCAUGCAACAACAGAGGAUUGAGCAUCA
B26: chr2:153237265:153237266:-_ENSMUSG00000061411_ENSMUST00000109784|mus_hu|motif|central (ssRNA)
RNA: B5 RNA with C78U, A79G, U82G, A83G, G115A
B27: chr7:72892646:72892647:-_ENSG00000009954_ENST00000339594|hu_hu|FALSE|FALSE (ssRNA)
RNA: GGGAGUUCUACAGUCCGACGAUCCUUGUCACUGUGCUUCCCUGGUUUCUUGGCAGGUGGGCCUUUUUUAGGAAUGUGAAAGUUAGUGUGCAGCUUAUUGGGCGACAUCAUCUUCAUCAUUUCUUCUAGAUGUUCUUCAGGAGACAACAGAGGAUUGAGCAUCA

Each binder was assayed against T1, UNK ZnF1-3 (human, UniProt Q9C0B0 31-174) (assay: nsRBNS (natural sequence RNA bind-n-seq); RBNS binding buffer (assumed for nsRBNS): 25 mM Tris pH 7.5, 150 mM KCl, 3 mM MgCl2, 0.01% Triton X-100, 500 ug/ml BSA, 20 U/ml SUPERase-In, 4 C; UNK is unkempt and MSI1 is Musashi-1; names of the RNAs are library labels; protein concentration not given here; high values mean tight binding).
T1 sequence: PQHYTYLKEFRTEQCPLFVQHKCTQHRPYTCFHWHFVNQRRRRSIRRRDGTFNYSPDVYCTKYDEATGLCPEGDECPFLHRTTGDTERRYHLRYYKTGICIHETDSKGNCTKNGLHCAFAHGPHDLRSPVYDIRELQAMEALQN

Binder	binding signal
B1	0.664 enrichment R
B2	1.29 enrichment R
B3	1.69 enrichment R
B4	0.859 enrichment R
B5	3.57 enrichment R
B6	1.06 enrichment R
B7	6.49 enrichment R
B8	3.18 enrichment R
B9	6.8 enrichment R
B10	3.93 enrichment R
B11	4.5 enrichment R
B12	0.967 enrichment R
B13	0.68 enrichment R
B14	3.35 enrichment R
B15	0.857 enrichment R
B16	0.574 enrichment R
B17	0.864 enrichment R
B18	1.33 enrichment R
B19	0.472 enrichment R
B20	7.14 enrichment R
B21	8.18 enrichment R
B22	5.27 enrichment R
B23	0.645 enrichment R
B24	0.767 enrichment R
B25	0.937 enrichment R
B26	5.88 enrichment R
B27	0.485 enrichment R
